# Experimental data reported in the supplement of paper PMC6992640.
# System: WHIM30 (cells of a triple-negative basal-like breast cancer xenograft)
# Assay: cell viability of combination (% of vehicle); higher = less cytotoxic
# Settings: 1 µM; 72 h; partner dose: 10 nM
# Method: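 PDX cells were treated for 72 h with each drug at 1 µM plus carfilzomib (10 nM; 100 nM for WHIM2). Luciferase viability is expressed as percent of vehicle.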
row,Structure (SMILES),cell viability of combination
1,C=CC(=O)Nc1cc(Nc2nccc(-c3cn(C)c4ccccc34)n2)c(OC)cc1N(C)CCN(C)C + CC(C)C[C@H](NC(=O)[C@H](CCc1ccccc1)NC(=O)CN1CCOCC1)C(=O)N[C@@H](Cc1ccccc1)C(=O)N[C@@H](CC(C)C)C(=O)[C@@]1(C)CO1 [Carfilzomib],17.5
2,CNC(=O)c1cc(Oc2ccc(NC(=O)Nc3ccc(Cl)c(C(F)(F)F)c3)c(F)c2)ccn1.Cl [Regorafenib hydrochloride] + CC(C)C[C@H](NC(=O)[C@H](CCc1ccccc1)NC(=O)CN1CCOCC1)C(=O)N[C@@H](Cc1ccccc1)C(=O)N[C@@H](CC(C)C)C(=O)[C@@]1(C)CO1 [Carfilzomib],32.8
3,CN1CCN(CCCN2c3ccccc3Sc3ccc(C(F)(F)F)cc32)CC1.Cl.Cl [Trifluoperazine 2HCl] + CC(C)C[C@H](NC(=O)[C@H](CCc1ccccc1)NC(=O)CN1CCOCC1)C(=O)N[C@@H](Cc1ccccc1)C(=O)N[C@@H](CC(C)C)C(=O)[C@@]1(C)CO1 [Carfilzomib],16.7
4,Clc1ccc(C(Cn2ccnc2)OCc2c(Cl)cccc2Cl)c(Cl)c1.O=[N+]([O-])O (stereo not given) [Isoconazole nitrate] + CC(C)C[C@H](NC(=O)[C@H](CCc1ccccc1)NC(=O)CN1CCOCC1)C(=O)N[C@@H](Cc1ccccc1)C(=O)N[C@@H](CC(C)C)C(=O)[C@@]1(C)CO1 [Carfilzomib],16.4
5,COC(=O)c1ccc2c(c1)NC(=O)C2=C(Nc1ccc(N(C)C(=O)CN2CCN(C)CC2)cc1)c1ccccc1 [Nintedanib (BIBF 1120)] + CC(C)C[C@H](NC(=O)[C@H](CCc1ccccc1)NC(=O)CN1CCOCC1)C(=O)N[C@@H](Cc1ccccc1)C(=O)N[C@@H](CC(C)C)C(=O)[C@@]1(C)CO1 [Carfilzomib],24.9
6,CCN(CC)CCNC(=O)c1c(C)[nH]c(C=C2C(=O)Nc3ccc(F)cc32)c1C [Sunitinib] + CC(C)C[C@H](NC(=O)[C@H](CCc1ccccc1)NC(=O)CN1CCOCC1)C(=O)N[C@@H](Cc1ccccc1)C(=O)N[C@@H](CC(C)C)C(=O)[C@@]1(C)CO1 [Carfilzomib],33.2
7,Cl.OC(CNCC(O)C1CCc2cc(F)ccc2O1)C1CCc2cc(F)ccc2O1 (stereo not given) [Nebivolol] + CC(C)C[C@H](NC(=O)[C@H](CCc1ccccc1)NC(=O)CN1CCOCC1)C(=O)N[C@@H](Cc1ccccc1)C(=O)N[C@@H](CC(C)C)C(=O)[C@@]1(C)CO1 [Carfilzomib],21.2
8,CCc1cnn2c(NCc3ccc[n+]([O-])c3)cc(N3CCCCC3CCO)nc12 (stereo not given) + CC(C)C[C@H](NC(=O)[C@H](CCc1ccccc1)NC(=O)CN1CCOCC1)C(=O)N[C@@H](Cc1ccccc1)C(=O)N[C@@H](CC(C)C)C(=O)[C@@]1(C)CO1 [Carfilzomib],7.14
9,C1=C\COCc2cc(ccc2OCCN2CCCC2)Nc2nccc(n2)-c2cccc(c2)COC/1 [Pacritinib] + CC(C)C[C@H](NC(=O)[C@H](CCc1ccccc1)NC(=O)CN1CCOCC1)C(=O)N[C@@H](Cc1ccccc1)C(=O)N[C@@H](CC(C)C)C(=O)[C@@]1(C)CO1 [Carfilzomib],11.5
10,CC(C)(C)Cn1c(N)nc2ccc(-c3[nH]c(C(C)(C)C)nc3-c3ccc(F)cc3)nc21.CS(=O)(=O)O.CS(=O)(=O)O + CC(C)C[C@H](NC(=O)[C@H](CCc1ccccc1)NC(=O)CN1CCOCC1)C(=O)N[C@@H](Cc1ccccc1)C(=O)N[C@@H](CC(C)C)C(=O)[C@@]1(C)CO1 [Carfilzomib],14.4
11,Cc1cc(-n2c(=O)[nH]c(=O)n(C)c2=O)ccc1Oc1ccc(SC(F)(F)F)cc1 [Toltrazuril] + CC(C)C[C@H](NC(=O)[C@H](CCc1ccccc1)NC(=O)CN1CCOCC1)C(=O)N[C@@H](Cc1ccccc1)C(=O)N[C@@H](CC(C)C)C(=O)[C@@]1(C)CO1 [Carfilzomib],19.3
12,CC(O)C(=O)O.CC(O)C(=O)O.CN1CCN(c2ccc3c(c2)NC(=C2C(=O)N=c4cccc(F)c4=C2N)N3)CC1 [Dovitinib Dilactic acid] + CC(C)C[C@H](NC(=O)[C@H](CCc1ccccc1)NC(=O)CN1CCOCC1)C(=O)N[C@@H](Cc1ccccc1)C(=O)N[C@@H](CC(C)C)C(=O)[C@@]1(C)CO1 [Carfilzomib],32.1
13,C[C@H]1O[C@@H](O[C@H]2[C@@H](O)C[C@H](O[C@H]3[C@@H](O)C[C@H](O[C@H]4CC[C@@]5(C)[C@H](CC[C@@H]6[C@@H]5C[C@@H](O)[C@]5(C)[C@@H](C7=CC(=O)OC7)CC[C@]65O)C4)O[C@@H]3C)O[C@@H]2C)C[C@H](O)[C@@H]1O [Digoxin] + CC(C)C[C@H](NC(=O)[C@H](CCc1ccccc1)NC(=O)CN1CCOCC1)C(=O)N[C@@H](Cc1ccccc1)C(=O)N[C@@H](CC(C)C)C(=O)[C@@]1(C)CO1 [Carfilzomib],4.55
14,CC(C)c1nc(N(C)S(C)(=O)=O)nc(-c2ccc(F)cc2)c1C=CC(O)CC(O)CC(=O)[O-].CC(C)c1nc(N(C)S(C)(=O)=O)nc(-c2ccc(F)cc2)c1C=CC(O)CC(O)CC(=O)[O-].[Ca+2] (stereo not given) [Rosuvastatin Calcium] + CC(C)C[C@H](NC(=O)[C@H](CCc1ccccc1)NC(=O)CN1CCOCC1)C(=O)N[C@@H](Cc1ccccc1)C(=O)N[C@@H](CC(C)C)C(=O)[C@@]1(C)CO1 [Carfilzomib],19.6
15,CC(CCC(=O)O)C1CCC2C3CCC4CC(O)CCC4(C)C3CCC12C (stereo not given) [Lithocholic Acid] + CC(C)C[C@H](NC(=O)[C@H](CCc1ccccc1)NC(=O)CN1CCOCC1)C(=O)N[C@@H](Cc1ccccc1)C(=O)N[C@@H](CC(C)C)C(=O)[C@@]1(C)CO1 [Carfilzomib],21.6
16,CCN(CC)CCCC(C)Nc1ccnc2cc(Cl)ccc12.O=P(O)(O)O.O=P(O)(O)O (stereo not given) [Chloroquine diphosphate] + CC(C)C[C@H](NC(=O)[C@H](CCc1ccccc1)NC(=O)CN1CCOCC1)C(=O)N[C@@H](Cc1ccccc1)C(=O)N[C@@H](CC(C)C)C(=O)[C@@]1(C)CO1 [Carfilzomib],13.5
17,Clc1ccc(COC(Cn2ccnc2)c2ccc(Cl)cc2Cl)cc1.O=[N+]([O-])O (stereo not given) [Econazole nitrate] + CC(C)C[C@H](NC(=O)[C@H](CCc1ccccc1)NC(=O)CN1CCOCC1)C(=O)N[C@@H](Cc1ccccc1)C(=O)N[C@@H](CC(C)C)C(=O)[C@@]1(C)CO1 [Carfilzomib],17.7
18,CCOC(=O)C1=C(COCCN)NC(C)=C(C(=O)OC)C1c1ccccc1Cl.O=S(=O)(O)c1ccccc1 (stereo not given) [Amlodipine Besylate] + CC(C)C[C@H](NC(=O)[C@H](CCc1ccccc1)NC(=O)CN1CCOCC1)C(=O)N[C@@H](Cc1ccccc1)C(=O)N[C@@H](CC(C)C)C(=O)[C@@]1(C)CO1 [Carfilzomib],16.5
19,CN1CCC(COc2cnc(-c3cccc(Cn4nc(-c5cccc(C#N)c5)ccc4=O)c3)nc2)CC1 + CC(C)C[C@H](NC(=O)[C@H](CCc1ccccc1)NC(=O)CN1CCOCC1)C(=O)N[C@@H](Cc1ccccc1)C(=O)N[C@@H](CC(C)C)C(=O)[C@@]1(C)CO1 [Carfilzomib],26.9
20,CC(NCCCc1cccc(C(F)(F)F)c1)c1cccc2ccccc12.Cl (stereo not given) [Cinacalcet HCl] + CC(C)C[C@H](NC(=O)[C@H](CCc1ccccc1)NC(=O)CN1CCOCC1)C(=O)N[C@@H](Cc1ccccc1)C(=O)N[C@@H](CC(C)C)C(=O)[C@@]1(C)CO1 [Carfilzomib],18.6
